# Screening results as filed in PubChem.
# bCat KO growth = primary screen for growth suppressors in beta-catenin knockout HCT116 cells (colon tumor, human); HCT116 beta-catenin knockout viability, CellTiter-Glo, 60 h; hits give low values; viability, % at 10 µM; 140,000 tested, 1.5% active; AID 818, 2007;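 active means viability at or under a set limit, the compound median less 4 SD, cut at about 6% in these data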;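 further: 0% = Hyamine 1622 control at 20 µM and 100% = untreated cell control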
# PTEN del growth = growth suppression of PTEN-null HCT116, primary screen, cell-based, CellTiter-Glo; 140,000 tested, 1.2% active; viability, % at 10 µM; HCT116 PTEN-null viability, 60 h; hits give low values;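 active means viability at or below a set limit, 4 SD under the median of all tested compounds, cut at about 3.7% in these data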;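 further: PTEN knockout HCT116 line with beta catenin targeted HCT116 as companion control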
# Lmaj promast = Leishmania major promastigote growth inhibition, primary screen; Leishmania major promastigotes, resazurin fluorescence viability; inhibition, % at 10 µM; 200,000 tested, 9% active; in the data active means inhibition above about 50%;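 further: promastigotes grown with compound for 44 hours at 28 °C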
# Insulin prom up = insulin promoter activators in MIN6 cells, imaging, high-content screening, mouse beta cells; z-score at 5 µM; MIN6 insulin promoter-GFP reporter; hits give high values; AID 1625, 2009; 190,000 tested, 0.3% active;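 active means z-score above 3 at 5 µM with at least 500 cells counted in the well; inconclusive means wells under 500 cells, flagged as cytotoxic or low count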
# INS promoter inh = inhibitors of insulin promoter-driven GFP, primary screen, imaging, TRM-6 cells (human fetal islet line), eGFP reporter, cell count. reporter expression induced with tamoxifen. inhibition, % at 2 µM. 130,000 tested, 0.9% active;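 active means inhibition above the mean plus 3 SD, with well images judged a real hit on visual review, cut at about 60% in these data, passing the limit was not always enough; inconclusive means inhibition over the cutoff but images rejected on review; inactive means inhibition not above the cutoff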
# Autophagy HCS = autophagy modulators in MEF cells, primary screen, imaging, high-content, MEF GFP-LC3. AID 463193, 2010. MEF GFP-LC3 puncta imaging; test concentration mostly 10 µM. 190,000 tested, 0.98% active. calls only at 10 µM (by protocol);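 active means percentage of spot-positive cells more than 3 SD above its plate mean, without a fluorescence outlier flag or 80% toxicity; inconclusive means no clear call, values can overlap the other calls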;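 further: spot-positive cell cutoff set from DMSO-treated cells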
# Numbers without * were called inactive; i = inactive; ? = inconclusive; / = no result given; + = active, no number. Rows were chosen to be rich in hits. Some 9.6% of all compounds tested hit in one or more screens of this group.
SMILES,bCat KO growth,PTEN del growth,Lmaj promast,Insulin prom up,INS promoter inh,Autophagy HCS
Cc1ccc(-c2cc(C(=O)N/N=C/c3c(C)nn(C)c3C)c3ccccc3n2)c(C)c1,95,106,100*,-0.59,0,i
O=C(Nc1ccccc1)N(Cc1ccccc1)CC(O)C(F)(F)F (centres undefined),95,88,-7,/,-16,i
CC(C)CCN1CCN(CC(c2ccccc2)c2ccccc2)CC1CCO (centres undefined),/,/,91*,-0.36,-8,i
N=c1n(CCO)c2ccccc2n1Cc1ccc(Cl)cc1,74,71,9,-0.3,43,i
CCN(c1cccc(C)c1)C(C(=O)Nc1ccc(OC)cc1)c1cc2c(cc1[N+](=O)[O-])OCO2 (centres undefined),79,79,79*,-0.37,-16,i
O=C(CSc1ncn[nH]1)NC1CC2CCC1C2 (centres undefined),88,101,-4,1.2,27,+
Cc1cccc(-c2cc(C(=O)Nc3sc(C)c(C)c3C(N)=O)c3ccccc3n2)c1,61,54,-1,-0.1,/,i
OC(CNC1CCCCC1)COCCOc1ccc(Br)cc1 (centres undefined),76,72,95*,-0.96,-40,i
CCC(C)(C)NC(=O)C(c1ccc(C)o1)N(Cc1cccs1)C(=O)Cn1nnc2ccccc21 (centres undefined),2.8*,2.4*,36,-0.11,-11,i
CCN1C(=O)C(CC(=O)Nc2ccc(OC)cc2)N(CCCN2CCN(c3ccc(F)cc3)CC2)C1=S (centres undefined),/,/,73*,0.18,-50,i
O=C(Nc1nc(-c2ccccn2)cs1)C1CCCC1,/,/,79*,-1.2,/,i
COc1cc(C(c2nnnn2C2CCCC2)N2CCN(C)CC2)cc(OC)c1OC (centres undefined),82,87,9,0.51,/,i
CCOc1ccc(NC(=O)CC2C(=O)N(c3ccccc3)C(=O)N2CCc2cccs2)cc1 (centres undefined),78,76,66*,-0.54,-26,i
O=C(CCS(=O)(=O)c1ccccc1)Nc1nc2c(s1)COc1ccccc1-2,3.1*,1.8*,30,-0.94,/,i
O=C1CSC(=O)N1CC(O)COc1ccc(Cl)cc1 (centres undefined),92,98,-10,/,/,i
CC1CCCN(CC(O)COCc2ccc3c(c2)OCO3)C1 (centres undefined),/,/,4,-0.21,/,i
O=C(C1CCN(c2nnc(-n3cccc3)s2)CC1)N1CCN(c2cccc(C(F)(F)F)c2)CC1,67,64,-2,-1.8,29,i
Cc1ccc(NS(=O)(=O)c2ccccc2Cl)c2c1CC(C)(C)O2,107,105,13,-0.25,-10,i
CC(=O)NN=C1CCC(c2ccccc2)CC1 (centres undefined),90,105,-4,1.1,20,i
CC1=C(C(=O)Nc2ccccc2)C(c2ccc(C)o2)n2c(s/c(=C/c3ccccc3)c2=O)=N1 (centres undefined),64,60,95*,0.3,20,i
CCOC(=O)c1c(C)[nH]c(C)c1C(=O)COC(=O)c1cc2ccccc2cc1OC,79,72,64*,-0.39,41,i
COc1ccccc1NC1=Nc2cccc3cccc1c23,/,/,/,0.03,/,/
CCOC(=O)c1ccc(NC(=O)COc2ccccc2CNCCO)cc1,/,/,18,0.92,/,i
CCN(CC)CCCNC1=C(Cl)C(=O)c2ccccc2C1=O,/,/,100*,?,/,i
CC(C)(C)OC(=O)NCCCC[C@H](NC(=O)c1[nH]cnc1C(=O)N[C@@H](Cc1ccccc1)C(=O)OC(C)(C)C)C(=O)OC(C)(C)C,/,/,/,0.57,/,/
SMILES,bCat KO growth,PTEN del growth,Lmaj promast,Insulin prom up,INS promoter inh,Autophagy HCS
CN1c2ccccc2Oc2nnc(Cl)cc21,/,/,15,0.19,/,i
COc1ccc(-c2noc(COc3ccc4ccccc4c3Br)n2)cc1OC,108,101,-6,0.89,8,i
Cc1ccc(S(=O)(=O)c2c(CO)c(-c3ccccc3)nn2C)cc1,/,/,3,-0.52,/,i
Cc1cc(/N=C/C=C2\N(C)c3ccccc3C2(C)C)n(CCC#N)n1,61,66,101*,-0.83,/,i
Cn1c(O)c(C2=c3ccccc3=NC2=O)[nH]c1=S,77,78,-4,0.07,-54,i
COc1ccc(-c2cc(C(=O)Nc3cccc(S(=O)(=O)NCc4ccco4)c3)c3ccccc3n2)cc1OC,/,/,72*,-2.6,/,i
